Assay results as given in ChEMBL document CHEMBL1961873, “Compounds: GSK PKIS; Assays: Nanosyn kinase panel” (2012).

Assays:
[1] = biological target: T1, Inhibitor of nuclear factor kappa-B kinase subunit epsilon (Homo sapiens) (UniProt Q14164); settings: at 1 µM;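 further: reported values are averaged percent inhibition figures against human IKKε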
T1 sequence (whole entry): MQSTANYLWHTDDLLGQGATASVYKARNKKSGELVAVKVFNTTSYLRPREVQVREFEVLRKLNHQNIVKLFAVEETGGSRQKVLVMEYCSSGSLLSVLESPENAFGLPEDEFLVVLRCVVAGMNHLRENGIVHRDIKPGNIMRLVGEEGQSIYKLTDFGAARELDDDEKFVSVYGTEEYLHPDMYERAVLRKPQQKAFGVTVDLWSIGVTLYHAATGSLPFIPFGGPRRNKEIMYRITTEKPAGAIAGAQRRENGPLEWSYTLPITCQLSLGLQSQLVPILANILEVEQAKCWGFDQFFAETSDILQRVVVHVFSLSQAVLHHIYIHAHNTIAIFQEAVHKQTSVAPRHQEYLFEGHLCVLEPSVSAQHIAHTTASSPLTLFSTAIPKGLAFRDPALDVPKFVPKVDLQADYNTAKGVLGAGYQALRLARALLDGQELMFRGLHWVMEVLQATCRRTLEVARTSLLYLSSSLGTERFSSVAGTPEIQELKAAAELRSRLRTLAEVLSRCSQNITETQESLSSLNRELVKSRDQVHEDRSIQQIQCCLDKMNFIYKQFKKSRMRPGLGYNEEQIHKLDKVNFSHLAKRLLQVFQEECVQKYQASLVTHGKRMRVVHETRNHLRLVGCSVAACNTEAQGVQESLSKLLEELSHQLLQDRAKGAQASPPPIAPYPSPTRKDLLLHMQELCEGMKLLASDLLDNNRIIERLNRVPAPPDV

[2] = biological target: T2, Serine/threonine-protein kinase Nek1 (Homo sapiens) (UniProt Q96PY6); settings: at 0.1 µM
T2 sequence (whole entry): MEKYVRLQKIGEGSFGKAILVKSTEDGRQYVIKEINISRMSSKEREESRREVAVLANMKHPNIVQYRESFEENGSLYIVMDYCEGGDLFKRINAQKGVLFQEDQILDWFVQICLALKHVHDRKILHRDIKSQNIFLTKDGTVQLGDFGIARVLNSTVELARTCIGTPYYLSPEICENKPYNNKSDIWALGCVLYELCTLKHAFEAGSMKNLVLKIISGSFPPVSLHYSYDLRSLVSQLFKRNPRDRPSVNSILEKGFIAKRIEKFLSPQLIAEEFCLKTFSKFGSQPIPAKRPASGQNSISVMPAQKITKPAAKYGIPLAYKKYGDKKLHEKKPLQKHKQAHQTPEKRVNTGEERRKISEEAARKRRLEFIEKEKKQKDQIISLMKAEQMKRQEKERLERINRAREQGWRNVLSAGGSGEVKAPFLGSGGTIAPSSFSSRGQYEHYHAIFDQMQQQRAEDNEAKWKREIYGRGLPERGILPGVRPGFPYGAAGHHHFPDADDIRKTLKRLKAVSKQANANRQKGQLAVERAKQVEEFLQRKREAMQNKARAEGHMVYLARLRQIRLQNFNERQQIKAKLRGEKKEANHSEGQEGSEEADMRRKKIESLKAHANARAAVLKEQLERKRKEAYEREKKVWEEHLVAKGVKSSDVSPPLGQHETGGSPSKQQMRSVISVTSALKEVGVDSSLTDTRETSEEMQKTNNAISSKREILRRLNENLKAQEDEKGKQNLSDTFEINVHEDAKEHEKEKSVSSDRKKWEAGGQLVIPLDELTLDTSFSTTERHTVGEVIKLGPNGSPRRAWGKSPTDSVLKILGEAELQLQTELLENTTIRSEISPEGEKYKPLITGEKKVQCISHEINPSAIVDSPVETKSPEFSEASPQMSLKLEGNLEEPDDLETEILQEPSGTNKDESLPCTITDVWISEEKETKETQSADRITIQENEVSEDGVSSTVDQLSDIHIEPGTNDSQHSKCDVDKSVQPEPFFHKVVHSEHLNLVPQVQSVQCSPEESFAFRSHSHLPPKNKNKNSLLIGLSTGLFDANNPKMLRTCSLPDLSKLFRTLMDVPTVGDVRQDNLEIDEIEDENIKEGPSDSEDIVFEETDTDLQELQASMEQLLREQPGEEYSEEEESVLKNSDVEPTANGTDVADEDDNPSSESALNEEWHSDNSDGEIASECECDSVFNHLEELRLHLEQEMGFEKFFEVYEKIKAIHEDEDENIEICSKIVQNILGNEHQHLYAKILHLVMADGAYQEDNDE

[3] = biological target: T2, Serine/threonine-protein kinase Nek1 (Homo sapiens); settings: at 1 µM
[4] = biological target: T3, Serine/threonine-protein kinase Nek2 (Homo sapiens) (UniProt P51955); settings: at 0.1 µM
T3 sequence (whole entry): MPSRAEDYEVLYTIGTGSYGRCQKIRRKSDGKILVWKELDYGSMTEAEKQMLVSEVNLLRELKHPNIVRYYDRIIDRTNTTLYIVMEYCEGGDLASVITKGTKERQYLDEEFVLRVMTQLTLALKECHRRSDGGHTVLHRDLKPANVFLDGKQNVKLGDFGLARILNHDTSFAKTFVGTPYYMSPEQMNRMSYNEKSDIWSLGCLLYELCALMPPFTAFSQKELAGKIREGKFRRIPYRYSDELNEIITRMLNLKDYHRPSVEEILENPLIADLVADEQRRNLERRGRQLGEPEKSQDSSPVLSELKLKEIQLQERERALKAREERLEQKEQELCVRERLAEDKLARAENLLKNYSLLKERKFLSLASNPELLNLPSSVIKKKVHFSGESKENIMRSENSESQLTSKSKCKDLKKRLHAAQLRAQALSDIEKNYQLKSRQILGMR

[5] = biological target: T3, Serine/threonine-protein kinase Nek2 (Homo sapiens); settings: at 1 µM
[6] = biological target: Serine/threonine-protein kinase Nek6 (Homo sapiens) (UniProt Q9HC98); settings: at 0.1 µM
Chain of Serine/threonine-protein kinase Nek6 (Homo sapiens) (Q9HC98 whole entry): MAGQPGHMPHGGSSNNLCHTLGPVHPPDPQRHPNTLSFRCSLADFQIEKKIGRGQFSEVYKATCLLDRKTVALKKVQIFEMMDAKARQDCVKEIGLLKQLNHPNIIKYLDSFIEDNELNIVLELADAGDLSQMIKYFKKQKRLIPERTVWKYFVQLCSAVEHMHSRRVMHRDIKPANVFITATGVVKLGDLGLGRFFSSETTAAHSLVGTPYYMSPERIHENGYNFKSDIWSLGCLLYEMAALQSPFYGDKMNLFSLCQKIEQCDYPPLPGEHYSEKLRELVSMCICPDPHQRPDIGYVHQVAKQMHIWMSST

[7] = biological target: Serine/threonine-protein kinase Nek6 (Homo sapiens) (UniProt Q9HC98); settings: at 1 µM
[8] = biological target: Serine/threonine-protein kinase Nek7 (Homo sapiens) (UniProt Q8TDX7); settings: at 0.1 µM
Chain of Serine/threonine-protein kinase Nek7 (Homo sapiens) (Q8TDX7 whole entry, looked up): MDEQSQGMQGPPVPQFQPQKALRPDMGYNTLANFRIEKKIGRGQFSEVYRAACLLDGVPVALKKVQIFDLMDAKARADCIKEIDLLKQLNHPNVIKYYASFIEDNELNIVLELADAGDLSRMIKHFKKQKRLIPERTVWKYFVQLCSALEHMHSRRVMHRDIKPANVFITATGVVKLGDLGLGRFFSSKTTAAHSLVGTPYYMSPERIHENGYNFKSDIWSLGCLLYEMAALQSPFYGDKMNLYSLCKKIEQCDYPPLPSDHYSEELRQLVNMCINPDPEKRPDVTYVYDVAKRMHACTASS

[9] = biological target: Serine/threonine-protein kinase Nek7 (Homo sapiens) (UniProt Q8TDX7); settings: at 1 µM
[10] = biological target: T4, Serine/threonine-protein kinase Nek9 (Homo sapiens) (UniProt Q8TD19); settings: at 0.1 µM
T4 sequence (whole entry): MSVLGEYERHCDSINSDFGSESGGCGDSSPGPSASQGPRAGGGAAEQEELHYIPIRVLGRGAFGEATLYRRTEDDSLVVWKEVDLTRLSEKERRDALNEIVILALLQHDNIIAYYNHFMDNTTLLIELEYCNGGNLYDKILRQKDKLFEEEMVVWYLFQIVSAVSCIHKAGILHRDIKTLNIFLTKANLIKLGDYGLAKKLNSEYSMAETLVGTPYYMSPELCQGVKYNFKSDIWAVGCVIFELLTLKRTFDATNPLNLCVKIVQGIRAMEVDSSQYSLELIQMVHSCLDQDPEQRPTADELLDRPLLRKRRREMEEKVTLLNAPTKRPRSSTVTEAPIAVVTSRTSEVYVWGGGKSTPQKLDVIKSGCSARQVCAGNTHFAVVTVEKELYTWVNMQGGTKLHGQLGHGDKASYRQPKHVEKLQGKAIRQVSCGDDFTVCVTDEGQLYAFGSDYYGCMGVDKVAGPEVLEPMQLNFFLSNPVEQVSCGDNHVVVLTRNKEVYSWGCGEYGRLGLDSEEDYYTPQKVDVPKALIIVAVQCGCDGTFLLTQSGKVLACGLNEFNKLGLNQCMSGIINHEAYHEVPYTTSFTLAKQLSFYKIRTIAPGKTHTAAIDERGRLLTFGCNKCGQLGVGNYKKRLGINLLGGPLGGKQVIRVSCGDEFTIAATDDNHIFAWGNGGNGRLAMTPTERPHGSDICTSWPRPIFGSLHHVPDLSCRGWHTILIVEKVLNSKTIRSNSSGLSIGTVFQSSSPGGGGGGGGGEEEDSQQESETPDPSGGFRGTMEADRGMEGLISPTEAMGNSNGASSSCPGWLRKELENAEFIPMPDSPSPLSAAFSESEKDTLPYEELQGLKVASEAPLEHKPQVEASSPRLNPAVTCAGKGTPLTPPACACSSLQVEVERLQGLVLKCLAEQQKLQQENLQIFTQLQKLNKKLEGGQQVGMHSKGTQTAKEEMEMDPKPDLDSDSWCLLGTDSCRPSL

[11] = biological target: T4, Serine/threonine-protein kinase Nek9 (Homo sapiens); settings: at 1 µM
[12] = biological target: Serine/threonine-protein kinase PLK1 (Homo sapiens) (UniProt P53350); settings: at 0.1 µM
Chain of Serine/threonine-protein kinase PLK1 (Homo sapiens) (P53350 whole entry): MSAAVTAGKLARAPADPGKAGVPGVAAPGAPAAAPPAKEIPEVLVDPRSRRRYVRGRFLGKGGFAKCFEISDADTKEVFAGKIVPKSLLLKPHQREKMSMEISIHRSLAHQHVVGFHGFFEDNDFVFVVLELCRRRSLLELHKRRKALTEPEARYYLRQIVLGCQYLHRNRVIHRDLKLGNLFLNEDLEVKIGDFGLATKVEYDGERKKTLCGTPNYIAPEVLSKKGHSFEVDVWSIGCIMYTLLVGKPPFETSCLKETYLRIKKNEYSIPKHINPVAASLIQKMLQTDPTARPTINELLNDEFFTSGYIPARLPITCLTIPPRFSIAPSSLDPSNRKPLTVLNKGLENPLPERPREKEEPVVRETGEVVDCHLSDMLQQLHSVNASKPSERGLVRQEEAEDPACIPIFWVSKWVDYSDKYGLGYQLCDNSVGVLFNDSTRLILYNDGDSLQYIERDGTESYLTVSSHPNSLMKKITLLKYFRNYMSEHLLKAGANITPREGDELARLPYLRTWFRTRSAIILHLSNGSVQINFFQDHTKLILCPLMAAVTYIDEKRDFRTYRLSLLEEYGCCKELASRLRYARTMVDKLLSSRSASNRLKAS

[13] = biological target: Serine/threonine-protein kinase PLK1 (Homo sapiens) (UniProt P53350); settings: at 1 µM
[14] = biological target: T5, Dual specificity protein kinase TTK (Homo sapiens) (UniProt P33981); settings: at 0.1 µM
T5 sequence (whole entry): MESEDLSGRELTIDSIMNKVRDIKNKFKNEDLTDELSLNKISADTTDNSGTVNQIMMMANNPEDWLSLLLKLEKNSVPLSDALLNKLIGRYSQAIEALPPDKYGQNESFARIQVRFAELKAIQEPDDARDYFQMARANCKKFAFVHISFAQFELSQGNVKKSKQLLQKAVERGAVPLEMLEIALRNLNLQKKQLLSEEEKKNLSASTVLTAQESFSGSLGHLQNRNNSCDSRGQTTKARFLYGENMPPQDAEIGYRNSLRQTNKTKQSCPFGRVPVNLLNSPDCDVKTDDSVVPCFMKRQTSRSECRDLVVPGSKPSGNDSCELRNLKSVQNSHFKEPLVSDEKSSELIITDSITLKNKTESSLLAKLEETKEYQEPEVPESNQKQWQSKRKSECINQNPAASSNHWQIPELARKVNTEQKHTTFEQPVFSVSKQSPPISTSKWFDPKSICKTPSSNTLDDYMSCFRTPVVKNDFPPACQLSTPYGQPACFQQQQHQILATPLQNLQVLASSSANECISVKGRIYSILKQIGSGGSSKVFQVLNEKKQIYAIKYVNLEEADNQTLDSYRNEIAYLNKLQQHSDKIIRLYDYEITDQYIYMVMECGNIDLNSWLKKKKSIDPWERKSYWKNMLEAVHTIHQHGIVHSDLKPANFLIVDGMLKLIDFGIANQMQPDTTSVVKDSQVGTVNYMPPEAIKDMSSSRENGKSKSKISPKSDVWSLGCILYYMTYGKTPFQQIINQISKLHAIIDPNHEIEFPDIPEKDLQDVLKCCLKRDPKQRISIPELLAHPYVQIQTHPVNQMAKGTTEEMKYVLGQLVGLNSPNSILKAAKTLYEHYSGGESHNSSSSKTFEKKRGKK

[15] = system: T6, Receptor-type tyrosine-protein kinase FLT3 (Homo sapiens), P36888 [D835Y]; settings: at 1 µM
T6 sequence (whole entry): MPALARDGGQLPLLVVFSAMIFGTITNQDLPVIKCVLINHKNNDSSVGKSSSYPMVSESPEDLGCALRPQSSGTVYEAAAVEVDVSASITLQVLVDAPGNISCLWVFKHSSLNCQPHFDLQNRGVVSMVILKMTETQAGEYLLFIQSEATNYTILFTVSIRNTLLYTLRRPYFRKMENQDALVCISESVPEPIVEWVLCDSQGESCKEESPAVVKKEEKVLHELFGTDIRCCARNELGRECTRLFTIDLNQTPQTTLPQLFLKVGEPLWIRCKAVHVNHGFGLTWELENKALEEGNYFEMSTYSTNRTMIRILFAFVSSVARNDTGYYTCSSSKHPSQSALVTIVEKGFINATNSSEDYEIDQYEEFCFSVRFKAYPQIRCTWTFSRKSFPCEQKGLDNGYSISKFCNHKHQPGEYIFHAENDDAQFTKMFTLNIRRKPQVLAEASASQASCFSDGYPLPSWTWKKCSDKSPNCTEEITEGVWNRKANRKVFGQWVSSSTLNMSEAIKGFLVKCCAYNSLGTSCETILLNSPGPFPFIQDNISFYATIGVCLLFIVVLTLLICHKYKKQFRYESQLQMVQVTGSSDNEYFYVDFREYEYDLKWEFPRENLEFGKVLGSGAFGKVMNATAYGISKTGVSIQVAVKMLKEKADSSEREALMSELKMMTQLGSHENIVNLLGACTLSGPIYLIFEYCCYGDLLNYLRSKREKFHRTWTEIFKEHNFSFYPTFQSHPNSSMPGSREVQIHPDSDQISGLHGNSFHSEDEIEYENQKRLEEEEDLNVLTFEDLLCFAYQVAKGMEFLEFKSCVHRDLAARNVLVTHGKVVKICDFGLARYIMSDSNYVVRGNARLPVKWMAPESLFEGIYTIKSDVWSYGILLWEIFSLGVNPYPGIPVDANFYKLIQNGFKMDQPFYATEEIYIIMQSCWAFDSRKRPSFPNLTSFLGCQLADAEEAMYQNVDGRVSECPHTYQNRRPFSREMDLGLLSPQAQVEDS

[16] = biological target: Vascular endothelial growth factor receptor 3 (Homo sapiens) (UniProt P35916); settings: at 0.1 µM
Chain of Vascular endothelial growth factor receptor 3 (Homo sapiens) (P35916 whole entry): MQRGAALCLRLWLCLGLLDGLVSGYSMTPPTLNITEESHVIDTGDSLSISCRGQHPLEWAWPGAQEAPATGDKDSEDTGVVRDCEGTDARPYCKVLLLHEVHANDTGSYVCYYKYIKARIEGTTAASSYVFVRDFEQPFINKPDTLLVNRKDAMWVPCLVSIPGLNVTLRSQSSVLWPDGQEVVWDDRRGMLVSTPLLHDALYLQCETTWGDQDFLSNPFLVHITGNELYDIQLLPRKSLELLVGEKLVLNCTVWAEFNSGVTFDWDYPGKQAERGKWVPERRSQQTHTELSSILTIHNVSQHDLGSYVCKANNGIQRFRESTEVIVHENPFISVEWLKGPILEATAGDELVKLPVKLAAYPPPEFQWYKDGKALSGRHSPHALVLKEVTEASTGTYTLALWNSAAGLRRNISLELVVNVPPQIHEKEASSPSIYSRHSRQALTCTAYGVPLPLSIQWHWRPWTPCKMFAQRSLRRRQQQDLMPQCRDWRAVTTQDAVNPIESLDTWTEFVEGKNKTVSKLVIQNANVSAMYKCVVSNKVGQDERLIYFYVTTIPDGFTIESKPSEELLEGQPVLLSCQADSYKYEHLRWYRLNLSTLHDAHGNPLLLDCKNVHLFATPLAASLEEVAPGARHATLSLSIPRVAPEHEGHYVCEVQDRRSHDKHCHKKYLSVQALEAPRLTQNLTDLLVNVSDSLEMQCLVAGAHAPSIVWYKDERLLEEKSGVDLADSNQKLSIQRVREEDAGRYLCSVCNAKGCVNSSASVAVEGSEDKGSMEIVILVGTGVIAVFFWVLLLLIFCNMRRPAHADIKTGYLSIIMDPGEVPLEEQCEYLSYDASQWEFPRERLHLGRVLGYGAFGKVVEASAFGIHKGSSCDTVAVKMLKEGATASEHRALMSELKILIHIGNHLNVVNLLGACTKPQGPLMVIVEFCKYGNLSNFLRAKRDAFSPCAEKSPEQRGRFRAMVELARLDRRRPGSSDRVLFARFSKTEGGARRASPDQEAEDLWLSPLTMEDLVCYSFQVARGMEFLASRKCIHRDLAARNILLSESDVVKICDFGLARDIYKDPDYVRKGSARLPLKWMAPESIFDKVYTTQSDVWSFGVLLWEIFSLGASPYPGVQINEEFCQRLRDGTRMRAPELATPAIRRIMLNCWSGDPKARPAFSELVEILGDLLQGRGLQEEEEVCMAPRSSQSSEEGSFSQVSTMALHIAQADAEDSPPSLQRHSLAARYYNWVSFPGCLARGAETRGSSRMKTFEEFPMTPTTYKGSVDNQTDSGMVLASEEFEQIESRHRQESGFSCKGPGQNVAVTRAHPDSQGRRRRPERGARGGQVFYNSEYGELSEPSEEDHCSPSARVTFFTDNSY

[17] = biological target: Vascular endothelial growth factor receptor 3 (Homo sapiens) (UniProt P35916); settings: at 1 µM
[18] = biological target: Macrophage colony-stimulating factor 1 receptor (Homo sapiens) (UniProt P07333); settings: at 0.1 µM
Chain of Macrophage colony-stimulating factor 1 receptor (Homo sapiens) (P07333 whole entry): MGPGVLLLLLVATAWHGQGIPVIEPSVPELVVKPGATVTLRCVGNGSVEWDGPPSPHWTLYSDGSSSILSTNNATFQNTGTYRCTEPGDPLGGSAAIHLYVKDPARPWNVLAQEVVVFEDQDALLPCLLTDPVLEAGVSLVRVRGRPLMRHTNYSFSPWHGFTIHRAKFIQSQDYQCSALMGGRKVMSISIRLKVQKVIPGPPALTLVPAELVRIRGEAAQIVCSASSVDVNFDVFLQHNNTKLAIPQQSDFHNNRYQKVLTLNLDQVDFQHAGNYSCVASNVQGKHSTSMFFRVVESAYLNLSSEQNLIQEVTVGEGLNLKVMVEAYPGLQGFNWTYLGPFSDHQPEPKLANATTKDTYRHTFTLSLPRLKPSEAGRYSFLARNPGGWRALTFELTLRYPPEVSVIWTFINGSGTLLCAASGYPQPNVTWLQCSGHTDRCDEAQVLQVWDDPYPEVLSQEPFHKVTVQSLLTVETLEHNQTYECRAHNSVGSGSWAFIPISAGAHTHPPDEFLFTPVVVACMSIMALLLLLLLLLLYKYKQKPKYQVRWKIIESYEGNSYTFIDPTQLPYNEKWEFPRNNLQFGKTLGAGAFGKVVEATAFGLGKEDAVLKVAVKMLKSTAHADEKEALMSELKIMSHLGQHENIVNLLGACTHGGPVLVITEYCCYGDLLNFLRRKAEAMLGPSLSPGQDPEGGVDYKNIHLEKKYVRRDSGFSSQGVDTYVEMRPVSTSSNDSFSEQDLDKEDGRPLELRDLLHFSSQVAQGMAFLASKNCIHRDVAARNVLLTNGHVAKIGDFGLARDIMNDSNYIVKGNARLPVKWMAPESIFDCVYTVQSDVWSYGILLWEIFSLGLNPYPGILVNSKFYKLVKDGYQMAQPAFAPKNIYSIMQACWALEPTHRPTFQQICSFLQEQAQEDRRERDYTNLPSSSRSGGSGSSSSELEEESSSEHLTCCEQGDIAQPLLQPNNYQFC

[19] = biological target: Macrophage colony-stimulating factor 1 receptor (Homo sapiens) (UniProt P07333); settings: at 1 µM
[20] = biological target: Tyrosine-protein kinase Fyn (Homo sapiens) (UniProt P06241); settings: at 0.1 µM
Chain of Tyrosine-protein kinase Fyn (Homo sapiens) (P06241 2-537 limits assumed): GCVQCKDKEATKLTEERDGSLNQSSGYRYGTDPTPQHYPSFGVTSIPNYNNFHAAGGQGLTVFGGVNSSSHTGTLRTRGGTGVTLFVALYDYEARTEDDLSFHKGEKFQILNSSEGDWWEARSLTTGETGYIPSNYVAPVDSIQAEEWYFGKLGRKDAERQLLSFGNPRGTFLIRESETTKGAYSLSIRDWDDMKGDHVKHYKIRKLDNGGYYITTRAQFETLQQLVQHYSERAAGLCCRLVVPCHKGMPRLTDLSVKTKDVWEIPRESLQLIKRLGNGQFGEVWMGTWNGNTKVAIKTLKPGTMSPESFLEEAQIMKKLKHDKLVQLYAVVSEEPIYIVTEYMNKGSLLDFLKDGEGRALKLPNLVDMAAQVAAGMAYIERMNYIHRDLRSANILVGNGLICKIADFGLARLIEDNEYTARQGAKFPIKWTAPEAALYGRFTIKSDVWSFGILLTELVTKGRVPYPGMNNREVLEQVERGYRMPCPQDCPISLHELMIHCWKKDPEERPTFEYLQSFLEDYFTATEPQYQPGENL

Row | SMILES | inhibition [1] | inhibition [2] | inhibition [3] | inhibition [4] | inhibition [5] | inhibition [6] | inhibition [7] | inhibition [8] | inhibition [9] | inhibition [10] | inhibition [11] | inhibition [12] | inhibition [13] | inhibition [14] | inhibition [15] | inhibition [16] | inhibition [17] | inhibition [18] | inhibition [19] | inhibition [20]
1 | CCn1c(-c2nonc2N)nc2c(C#CC(C)(C)O)ncc(OC3CCNCC3)c21 | 95.8% | 2.28% | 2.37% | 3.31% | 2.51% | -0.18% | 1.86% | -3.88% | 5.15% | 2.14% | 5.22% | 2.8% | 5% | 5.34% | 0.12% | 8.92% | 26.6% | 1.2% | 2.92% | 1.53%
2 | N#Cc1c(NC(=O)CN2CCOCC2)sc2c1CCCC2 | 92% | 2.42% | 6.07% | 4.61% | 4.37% | 3.33% | 5.18% | 2.96% | 3.61% | 6.26% | 1.68% | 2.26% | 2.27% | 9.9% | 0.1% | 0.77% | 3.83% | 5.19% | 2.67% | 0.52%
3 | NC(=O)c1sc(-n2cnc3ccc(C(F)(F)F)cc32)cc1OCc1ccccc1Br | 6.28% | 3% | 3.1% | 4.34% | 5.43% | 3.44% | 3.3% | 5.57% | 3.81% | 8.05% | 28.9% | 81.4% | 94.3% | 8.68% | 5.89% | -1.7% | 3.99% | 0.91% | 3.49% | 2.36%
